In the library only some 8.1% were active in any assay of this set; here they are far more common.
PINK1 modulator: changes PINK1 expression. hit rate 0.2% among 410,000. Potency, µM (titrated, usually from 76.6 µM), for the others: top-dose activation (PINK1 increase), hits mostly activators. AID 624263. PINK1 immunofluorescence, high-content cytometry, 24 h; active = well fitted activation curve with a large enough effect; inconclusive = small, poorly fitted or top-dose-only effect; cell line not stated here; also: % of control where 0% means no effect; nearly all actives have a fitted effect of over 65% in size
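Readout is PINK1 immunofluorescence, quantified alongside mitochondrial, cell and nuclear markers by laser-scanning microplate cytometry. Cells from a stable line were exposed to compound titrations (5 concentrations) for 24 hours, with CCCP controls.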
Epigenetic reg: epigenetic control regulation, reporter derepression | Potency, µM (highest dose often 53.9 µM), without a hit: at the top dose GFP activation, hits mostly activators | murine LDR cells, GFP reporter derepression, 30 h | AID 1865 | hit rate 0.2% among 280,000; also: % of control where 0% means no effect; nearly all actives have a fitted effect of over 60% in size
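Murine LDR cells carrying a silenced, genomically integrated CMV-driven GFP reporter were exposed to compound for 30 hours at 37 C. After PBS washes, GFP-positive cells (20–120 um objects) were counted by laser-scanning microplate cytometry.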
RORg inh: ROR gamma (mouse) transcription inhibition; hit rate 5.4% among 310,000; Potency, µM (titrated, usually from 53.6 µM), for the others: top-dose activity change, negative = inhibition, hits mostly inhibitors; Drosophila S2 Gal4-RORgamma UAS-luciferase reporter, 20 h; AID 2551; also: % is scaled to controls: 0 for no effect and ±100 for the full control effect; nearly all actives have a fitted effect of over 60% in size
Target sequence (P51450 whole entry, looked up, the tested form may be a part): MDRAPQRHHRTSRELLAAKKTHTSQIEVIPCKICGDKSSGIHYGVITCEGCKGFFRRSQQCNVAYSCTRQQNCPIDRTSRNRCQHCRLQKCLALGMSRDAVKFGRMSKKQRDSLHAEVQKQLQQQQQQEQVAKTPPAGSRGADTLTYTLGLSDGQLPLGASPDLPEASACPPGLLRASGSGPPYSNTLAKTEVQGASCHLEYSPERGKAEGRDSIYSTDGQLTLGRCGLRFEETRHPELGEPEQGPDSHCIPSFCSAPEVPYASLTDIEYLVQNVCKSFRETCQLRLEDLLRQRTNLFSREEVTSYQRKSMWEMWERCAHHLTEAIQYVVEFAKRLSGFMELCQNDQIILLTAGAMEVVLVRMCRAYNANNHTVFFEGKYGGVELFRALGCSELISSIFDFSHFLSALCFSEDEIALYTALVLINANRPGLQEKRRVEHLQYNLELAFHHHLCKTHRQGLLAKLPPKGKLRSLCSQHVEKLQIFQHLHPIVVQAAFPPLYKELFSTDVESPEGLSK
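Luminescence from a UAS-regulated Photinus luciferase reporter in stably transfected Drosophila Schneider cells is measured; decreased signal marks ROR gamma inhibition. Fusion expression is induced by 700 uM copper sulfate for 20 hr.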
Gal4-VP16 FLuc: inhibits Gal4-VP16 luciferase reporter, ROR gamma counter-screen; hit rate 3.5% among 310,000; AID 2546; Potency, µM (series often up to 53.6 µM), without a hit: at the highest dose activity, negative = inhibition, usual class: inhibitors; Drosophila S2 Gal4-VP16 UAS-luciferase, luminescence, 20 h;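 also: Gal4-VP16 expression switched on by copper sulfate through the metallothionein promoter; % is scaled to controls: 0 for no effect and ±100 for the full control effect; nearly all actives have a fitted effect of over 50% in size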
ClpP mod: qHTS Assay for Activators of ClpP; ATP-dependent Clp protease proteolytic subunit (Bacillus subtilis (strain 168)), P80244; purified B. subtilis ClpP, FRET peptide cleavage, 20 min; Potency, µM (series often up to 57.5 µM), for the others: at the highest dose activity change, negative = active; hit rate 1.9% among 340,000; AID 651965, 2013; active = well fitted falling curve with a large enough effect; inconclusive = small, poorly fitted or top-dose-only effect; inactive = no such curve, though single readings can be large or run the other way; also: the source files actives as falling curves though it sought activators and does not explain the sign; nearly all actives have a fitted effect of over 65% in size
Target sequence (P80244 whole entry, looked up): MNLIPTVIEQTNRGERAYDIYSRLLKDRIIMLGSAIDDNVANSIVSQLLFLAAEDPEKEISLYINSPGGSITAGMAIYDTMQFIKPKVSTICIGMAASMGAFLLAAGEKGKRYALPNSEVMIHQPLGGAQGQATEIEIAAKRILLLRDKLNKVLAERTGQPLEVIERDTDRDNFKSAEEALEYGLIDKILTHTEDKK
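Buffer: 100 mM Tris/HCl pH8, 100 mM KCl, 0.05% low protease BSA, 2.5% glycerol, 0.01% Tween-20. ClpP 10 microg/mL final; 20 min RT; delta FRET normalized to ADEP and DMSO controls.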
Sfp inh: Sfp phosphopantetheinyl transferase inhibition; Biochemical Sfp PPTase activity, qHTS; Potency, µM, without a hit: largest response in the series, negative = inhibition, most hits filed as inhibitors; hit rate 3.5% among 310,000; AID 1490;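 also: the enzyme is Sfp with the accession as filed and its product quenches rhodamine fluorescence; 0% = enzyme reaction without inhibitor and -100% = no enzyme wells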
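With Hepes-Na pH 7.6 buffer containing 10 mM MgCl2, Sfp (15 nM) modified BHQ-2-YbbR (12.5 uM) using rhodamine-CoA (5 uM). Two reads 30 minutes apart at 525/598 nm yielded each well's rate.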
* = called active by the depositor; ? = inconclusive; . = no result shown; [ ] = dose if it differs, or a comment. Unless noted, calls follow the shape of the dose curve; as a rule, active = well fitted curve in the direction sought with a large enough effect; inconclusive = small, poorly fitted or top-dose-only effect, or another doubt; inactive = no such curve, though single readings can be large; an effect the other way counts as inactive or inconclusive. Potency is read from the fitted curve at half-maximal effect.

SMILES | PINK1 modulator | Epigenetic reg | RORg inh | Gal4-VP16 FLuc | ClpP mod | Sfp inh
CC1(C)CC(=O)c2cc(C(=O)NCCc3ccccc3)c(=O)[nH]c2C1 | 1.6% | . | . | . | -17.7% | .
Cc1cccc(OCCSc2nc3ccc(NC(=O)c4cccs4)cc3s2)c1 | 1.8% | 5.3% | . | . | 20µM* | .
CC1(C)CC(=O)C(C(c2ccco2)C2C(=O)CC(C)(C)CC2=O)C(=O)C1 | -0.4% | -0.9% | -28.4% | 3.0% | 0.8% | 50.1µM*
CCN1CC=C2C(C#N)=C(N)C(C#N)(C#N)C(CCc3ccccc3)C2C1 (centres undefined) | 10µM* | -1.6% | 12.0%[10 µM] | -2.4% | 28.2µM* | -0.1%
COc1ccc(C2SCC(=O)N2CCc2ccc(OC)c(OC)c2)cc1 (centres undefined) | 5.5% | -0.1% | ? | 2.82µM* | 0.1% | -5.8%
Cc1cccc(NC(=O)c2ccc(-n3c(C)nnc3C)cc2)c1 | 1.8% | 0.0% | . | . | 0.5% | .
Cc1ccc(C)c(NC(=S)N/N=C2\CCc3ccccc32)c1 | ? | -1.5% | 7.08µM* | 10µM* | -1.9% | -11.1%
Cc1cc(O)ccc1NC(=O)c1ccccc1 | 1.4%[38.3 µM] | 0.0% | 26.0% | -0.5% | -0.4% | -2.6%
COc1cccc(CNC(=O)c2cnc(N3CCCCC3)c3ccccc23)c1 | 0.5% | 0.0% | . | . | -10.3% | .
COCCCN=Cc1c(C)[nH]n(-c2ccc(Br)c(C)c2)c1=O | 3.7% | 1.0% | 7.08µM* | 6.31µM* | -2.0% | -29.3%
CC(=C1C(=O)c2ccccc2C1=O)N1CCN(Cc2ccccc2)CC1 | 0.3%[38.3 µM] | 1.1% | 3.4% | 3.7% | -1.9% | -17.9%
Cc1cccc(NC(=O)CCCn2c(=S)[nH]c3ccccc3c2=O)c1 | 1.0% | 1.1% | 11.2µM* | 3.7%[10 µM] | -1.5% | 9.0%
COc1ccc(-n2nnnc2C2CCN(S(=O)(=O)c3ccc(NC(C)=O)cc3)CC2)cc1 | 4.2% | 4.2% | . | . | 1.7% | .
COc1ccc(C(=O)OCc2cc(=O)n3nc(-c4cccs4)sc3n2)cc1 | 17.1% | 5.2% | . | . | -24.0% | .
O=C(O)CCCCCCCCc1cn(Cc2ccc(C(=O)c3ccccc3)cc2)nn1 | 3.9% | . | -3.0% | 0.4% | -2.1% | 3.9%
COc1cc(OC)cc(C(=O)NC(=S)Nc2ccc3c4c(cccc24)CC3)c1 | ? | 0.0% | ? | 5.62µM* | 3.6% | ?
CC1=C(c2ccc(C)c(C)c2)S(=O)(=O)N=C1N1CCC(C(=O)NCCc2ccco2)CC1 | -0.9% | 0.0% | . | . | 0.1% | .
COc1ccc(CC(=O)NC(=S)Nc2ccc(S(N)(=O)=O)cc2)cc1 | -0.9% | -3.2% | 15.7% | ? | -1.6% | 5.3%
CCCCN(C)CCNC(=O)c1cc(-c2ccc(Cl)s2)nc2ccccc12 | 1.9% | 7.9% | . | . | 4.2% | .
COC(CNC(=O)c1ccc2c3c(onc13)-c1ccccc1C2=O)OC | 0.3% | 0.1% | ? | ? | . | 17.8µM*
CCc1ccccc1NC(=S)N(CCN1CCOCC1)Cc1ccccc1F | 0.7% | -2.6% | 15.8µM* | -6.2% | . | 19.0%
O=C(CNC(=O)c1ccccc1O)N/N=C/c1cc(Br)ccc1OC(=O)/C=C/c1ccco1 | 1.8% | 0.4% | 5.62µM* | -6.6% | . | -12.9%
Clc1ccc(-c2c[n+](Cc3ccc(Cl)cc3Cl)c3n2CCCCC3)cc1 | ? | -3.2% | -40.0% | 11.2µM* | 2.0% | ?
CC(=O)N(c1ccc2oc(=O)sc2c1)S(=O)(=O)c1cccs1 | -3.8% | -2.5% | -10.0% | -1.1% | 1.2% | 11.2µM*
CCOc1ccc(N(C(C)C(=O)NCCSc2ccc(Cl)cc2)S(C)(=O)=O)cc1 (centres undefined) | -0.4% | -0.2% | . | . | -1.3% | .
SMILES | PINK1 modulator | Epigenetic reg | RORg inh | Gal4-VP16 FLuc | ClpP mod | Sfp inh
O=C(c1cccc(Cl)c1Cl)N(Cc1ccco1)Cc1cccs1 | -0.2% | . | . | . | -2.5% | .
O=C(CSc1nc2c(c(=O)[nH]1)CCC2)Nc1ccccc1C(F)(F)F | -0.8% | -0.6% | . | . | -3.5% | .
CCCCCCCC(=O)N/N=C(\C)c1ccc(O)cc1O | 10.3% | -4.8% | 7.08µM* | 11.2µM* | 15.9% | 11.1%
O=C(CCCc1ccccc1)Nc1ccccn1 | 4.2% | -0.7%[10.1 µM] | 21.6% | 14.6%[10 µM] | . | 10.3%
O=C(C[n+]1csc2ccccc21)c1ccc(I)cc1 | 3.3% | . | . | . | 1.7% | .
O=C(Nc1ccncc1)c1cc(-c2cccc(Br)c2)nc2ccccc12 | 11.1% | . | . | . | -14.1% | .
O=c1cc(/C=C/c2ccccc2)oc2c1ccc1ccccc12 | 16.1% | -3.2% | -9.8% | ? | 28.2µM* | 79.4µM*
Cc1cc(F)ccc1S(=O)(=O)Nc1ccc2c(c1)CCCN2C(=O)c1cccs1 | 1.8% | -3.5% | . | . | 0.3% | .
COc1ccc(Cn2c(CNS(=O)(=O)c3ccc4c(c3)CCCC4)nc3cccnc32)cc1 | 6.8% | 0.0% | . | . | -1.1% | .
CC(C)Oc1cccc(C(=O)NC(=S)Nc2ccc3c4c(cccc24)CC3)c1 | 5.4% | -1.0% | 11.2µM* | ? | -1.6% | -9.2%
COc1ccc(OC)c(C2C3CN(C(C)C)CC=C3C(C#N)=C(N)C2(C#N)C#N)c1 (centres undefined) | 39.8µM* | -1.0% | -32.2% | 17.4% | -6.5% | -1.1%
CCOC(=O)N1CCC(NC(=O)CSCc2nc(-c3ccc(OCC)cc3)oc2C)CC1 | 0.6% | . | 4.5% | -3.8% | 4.3% | 1.4%
CCN(CC)S(=O)(=O)c1ccc(-c2nnc(SCC(N)=O)n2CC)cc1 | -0.4% | -0.1% | 18.9% | -6.9% | . | -7.6%
Nn1c(Cc2ccc(Br)cc2)n[nH]c1=S | 0.9% | -0.5% | -36.7% | 6.2% | . | 35.5µM*
CCOC(=O)CSc1nc(-c2ccccn2)ncc1OC | 1.1% | -5.3% | ? | -5.6% | . | 3.4%
CCOC(=O)c1c(C)[nH]c(C)c1C(=O)COC(=O)c1ccccc1O | 14.0% | -0.9% | -23.9% | 0.3% | 1.0% | 9.4%
Cc1[nH]c2ccccc2c1C(=O)CN1C(=O)C(=O)N(Cc2ccco2)C1=O | 1.8% | -1.5% | 32.2% | 4.8% | 28.2µM* | -28.4%
CCC1(CC)Cc2ccccc2-c2nc(NCCO)[nH]c(=O)c21 | -4.7%[38.3 µM] | 0.8% | ? | -16.1% | 6.31µM* | -3.4%
CCOC(=O)c1cc2sccc2n1CC(=O)N1CCCc2ccccc21 | . | 2.3% | 9.1% | -2.1% | -5.3% | -6.1%
NS(=O)(=O)c1cccc(NC(=O)CSc2ccccn2)c1 | 1.7% | 0.0% | 41.3% | 13.4% | 1.5% | ?
Nc1cccc(-c2nc3ccc(N)cc3s2)c1 | 0.8% | -2.1% | 3.55µM* | ? | 14.1µM* | 3.0%
Brc1ccc(-c2csc(NC3=NCCCCC3)n2)cc1 | 2.2% | 0.0% | -4.2% | ? | . | 0.5%
COc1cc(OC)c(OC)cc1/C=C1\CC(C)C/C(=C\c2cc(OC)c(OC)cc2OC)C1=O (centres undefined) | -3.4% | . | 12.6% | -21.4% | 0.2% | 44.7µM*
